Assay outcomes (PubChem BioAssay)
RE007 growth inh: less growth of the S. pombe RE007 Vpr strain | AID 651644 | 360,000 tested, 0.21% active | S. pombe RE007 Vpr strain, BacTiter-Glo ATP luminescence, 24 h | Potency, µM (titrated, usually from 92.2 µM), for the others: top-dose activity change, negative = less growth, actives largely listed as inhibitors; active means well fitted falling curve with a large enough effect; inconclusive means small, poorly fitted or top-dose-only effect; inactive means no such curve, though single readings can be large or run the other way; further: nearly all actives have a fitted effect of over 50% in size
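Fission yeast RE007 carrying one integrated HIV-1 vpr copy, seeded at OD 0.01 in PMG+AL medium with 23 nL pinned compound. Grown 24 h at 30 degrees; viability read by BacTiter-Glo luminescence after 5 min.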
LmPK inhibitor: LmPK (Leishmania mexicana) enzyme inhibition. purified LmPK, Kinase-Glo ATP luminescence, 1 h. Potency, µM (doses to about 57.5 µM), inactives show at the highest dose activity change, negative = inhibition, most hits filed as inhibitors. Q27686. AID 1721. 290,000 tested, 0.37% active
Target sequence (Q27686 whole entry, looked up): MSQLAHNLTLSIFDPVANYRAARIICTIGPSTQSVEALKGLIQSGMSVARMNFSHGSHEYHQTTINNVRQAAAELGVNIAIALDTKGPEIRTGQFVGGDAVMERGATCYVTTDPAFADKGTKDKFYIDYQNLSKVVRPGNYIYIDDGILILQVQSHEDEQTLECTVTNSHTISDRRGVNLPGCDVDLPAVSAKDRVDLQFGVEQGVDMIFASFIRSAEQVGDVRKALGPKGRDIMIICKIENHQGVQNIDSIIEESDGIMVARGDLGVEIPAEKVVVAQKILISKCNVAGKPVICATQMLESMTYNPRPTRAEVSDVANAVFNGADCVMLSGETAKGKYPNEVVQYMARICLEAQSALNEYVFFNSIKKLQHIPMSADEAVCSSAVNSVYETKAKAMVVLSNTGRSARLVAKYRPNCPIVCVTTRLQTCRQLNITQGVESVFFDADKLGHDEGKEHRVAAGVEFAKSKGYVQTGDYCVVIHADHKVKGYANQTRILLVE
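qHTS format; LmPK 0.1 nM; substrates PEP 0.5 mM and ADP 0.1 mM. One-hour room-temperature incubation, then coupled luciferase luminescence; 0.5 nM enzyme wells mark activation.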
AmpC inh detg: inhibitors of E. coli AmpC beta-lactamase with detergent; P00811; AmpC hydrolysis of nitrocefin, absorbance 480 nm, 0.01% Triton; Potency, µM (top dose mostly 114 µM), without a hit: top-dose activity change, negative = inhibition, actives largely listed as inhibitors; 370,000 tested, 0.041% active;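 further: 0% = no-compound wells and -100% = no-enzyme wells; nearly all actives have a fitted effect of over 25% in size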
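AmpC (5.3 nM in the dispensed reagent) in 20 mM phosphate pH 7.0 with 0.01% (detergent screen) or 0.0001% Triton X-100 was preincubated with compounds for 15 min at room temperature. Nitrocefin was then added from an 800 uM solution, and hydrolysis was followed at 480 nm.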
Giardia FBPA inh: blocks Giardia fructose-bisphosphate aldolase activity. purified Giardia FBPA. Potency, µM (titrated, usually from 59.6 µM), without a hit: at the highest dose activity, negative = inhibition, hits mostly inhibitors. 290,000 tested, 0.71% active; further: nearly all actives have a fitted effect of over 55% in size
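40 nM FBPA preincubated 10 min at RT with compound (up to 57.5 uM final), then substrate plus GAPDH/TPI/NAD/arsenate coupling and diaphorase/resazurin added. Fluorescence read after 20 min at RT, 525/598 nm.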
TbPYK inhibitor: inhibitors of Trypanosoma brucei pyruvate kinase. Q57TT1. TbPYK enzyme, Kinase-Glo Plus ATP luminescence, 45 min. Potency, µM (doses to about 76.8 µM), inactives show top-dose activity, negative = inhibition, hits mostly inhibitors. 410,000 tested, 0.12% active; further: nearly all actives have a fitted effect of over 50% in size
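Quantitative HTS: titrated library compounds versus trypanosomal pyruvate kinase in TEA buffer (pH 7.2) containing KCl, MgCl2, BSA and Tween-20. Reactions were initiated with ADP, 130 uM final. Kinase-Glo Plus luminescence was read after 45 min at RT.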
AmpC no deterg: inhibitors of E. coli AmpC beta-lactamase without detergent; AmpC nitrocefin hydrolysis, absorbance 480 nm, 0.0001% Triton; Potency, µM (series often up to 57.1 µM), without a hit: at the highest dose activity change, negative = inhibition, usual class: inhibitors; 330,000 tested, 0.52% active;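 further: plate controls were no compound for no effect and no enzyme for full effect; nearly all actives have a fitted effect of over 20% in size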
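20 mM phosphate pH 7.0 + 0.01% (detergent screen) or 0.0001% Triton X-100; 5.3 nM AmpC reagent; cpd preinc 15 min RT; nitrocefin (800 uM stock) to start; A480 q20 s × 4 min; Activity was normalised to no-enzyme and no-compound control wells.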
* = called active by the depositor; u = inconclusive; x = no result given; [ ] = remark or other dose. Compounds with a hit are over-represented: about 1.4% of the library has one in this group of screens. Unless noted, the call rests on the fitted dose curve; in most records, active means well fitted curve in the direction sought with a large enough effect; inconclusive means small, poorly fitted or top-dose-only effect, or another doubt; inactive means no such curve, though single readings can be large; an effect the other way counts as inactive or inconclusive. Unless noted, on the % scale 0 is the no-effect control and ±100 the full control effect; potency means the concentration at half of the fitted maximal effect.

SMILES | RE007 growth inh | LmPK inhibitor | AmpC inh detg | Giardia FBPA inh | TbPYK inhibitor | AmpC no deterg
NC(=O)c1ccc(-c2nc(-c3ccc4c(c3)OCCO4)c(-c3ccccn3)[nH]2)cc1 | x | x | x | x | 0% | x
Cn1nnc2c(NCc3ccc(Cl)cc3)ncnc21 | x | x | 0% | x | 17% | x
O=C(CN1C(=O)S/C(=C\c2ccc(-c3cc(C(=O)O)ccc3Cl)o2)C1=O)Nc1ccc2c(c1)OCO2 | x | -1% | 79µM* | x | x | -36%
Clc1ccccc1N1CCN(c2ncnc3nc[nH]c23)CC1 | -8% | 5% | u | 0% | 3% | 8.9µM*
CCOC(=O)C1CCN(c2ccc(-c3cccs3)nn2)CC1 | u | 14µM* | -2% | 3% | u | -14%
CC(=O)Oc1ccc(C(=O)O)cc1OC(C)=O | -6% | 1% | 4% | 7% | -12% | -34%
Cc1ccccc1C(=O)NC(C)C(c1cccs1)N1CCOCC1 (stereo not drawn) | 0% | 0% | u | 4% | -14% | 2.8µM*
Cc1cccc(N/N=C/c2ccc(O)c(O)c2O)c1 | 15% | 8% | -6% | 14µM* | -19% | u
COc1cc(-c2noc(CCC(=O)Nc3cc(C)ccc3C)n2)cc(OC)c1OC | x | x | 8% | x | 0% | x
CCN(Cc1ccncc1)Cc1c(O)ccc2cc(Br)ccc12 | -18% | 1% | -4% | 8.9µM* | -13% | -56%
Cn1ncc2c(N3CCN(c4ccccc4Cl)CC3)ncnc21 | x | x | -9% | x | 3% | x
Cn1c(=Nc2ccc(N3CCOCC3)cc2)ccc2ccccc21 | -4% | -2% | u | -1% | 4% | -12%
CCOc1ccc(C(=O)NCCn2cc(SCC(=O)Nc3cc(C)on3)c3ccccc32)cc1 | -4% | 6% | -5% | 2% | -7% | -19%
Cc1ccc2c(c1)Oc1ccc(NC(=O)CCCl)cc1C(=O)N2 | 10% | 3% | u | -2% | -5% | 20µM*
Cc1cccc(NCCC(=O)c2ccc([N+](=O)[O-])cc2)c1C | 35µM* | 5% | 9% | -6% | 6% | -21%
Cc1ccc(-n2ncc(C(=O)NCCN3CCc4ccccc4C3)c2C2CCNCC2)cc1C | x | x | -1% | x | 2% | x
Cc1ccc(NC(=O)c2cc(N3C(=O)C=CC3=O)ccc2N2CCOCC2)cc1 | 8.9µM* | 38% | 2% | -11% | 22µM* | -3%
Cc1ccc(C)c(NC(=O)C2CCCN(S(=O)(=O)c3cccc4nsnc34)C2)c1 (stereo not drawn) | x | x | 2% | x | -6% | x
CC(=O)c1ccc(-c2cccc(C3C4C=CCCC4(C)C(=O)N3Cc3ccccc3)c2)cc1 (stereo not drawn) | x | x | x | -3% | x | x
Cc1cccc(NC(=O)c2onc3c2CCCC3)n1 | 22µM* | 13µM* | 2% | -3% | u | 2%
CC(C)c1ccc(NC(=O)[C@H]2O[C@@H]3OC(C)(C)O[C@@H]3[C@H]3OC(C)(C)O[C@H]32)cc1 | x | x | 18% | x | u | x
Cc1cccc(-n2c(CNC(=O)c3ccc(S(=O)(=O)N4CCCCC4)cc3)n[nH]c2=S)c1 | 5% | 10% | -9% | 8% | 7.9µM* | -21%
CCOC(=O)c1cc(-c2ccc(OC)cc2)n(CCC(=O)Nc2cccc(C(C)=O)c2)c1C | x | x | 4% | x | -1% | x
O=[N+]([O-])c1cccc(N/N=C/c2cccc(O)c2O)c1 | 46% | -1% | -11% | u | 0% | 16µM*
Cc1occc1C(=O)N/N=C/C=C/c1ccc(N(C)C)cc1 | 0% | -4% | 10% | -11% | 2% | -46%
SMILES | RE007 growth inh | LmPK inhibitor | AmpC inh detg | Giardia FBPA inh | TbPYK inhibitor | AmpC no deterg
Clc1cccc(Cc2c(-c3ccco3)nc3ccc(Cl)cn23)c1 | u | x | x | x | 20µM* | x
O=C(Nc1cccc(NC(=O)c2cccs2)c1)c1ccc(Br)o1 | -6% | -3% | -7% | 0% | 7% | 25µM*
CNc1ccc(/C=C/C(=O)c2cccc3ccccc23)cc1[N+](=O)[O-] | 2% | 1% | -16% | -7% | -7% | 28µM*
COc1cccc(C(=O)Nc2cccc(NC(=O)c3ccc(Cl)cc3Cl)c2)c1 | x | x | 6% | x | -2% | x
O=C(NNC(=S)NC(=O)c1ccccc1[N+](=O)[O-])c1ccccc1 | 16% | 5% | 2% | 0% | -5% | -20%
Cc1ccc(/C=C/c2onc(C)c2S(=O)(=O)N2CCC(C(=O)N(CCC(C)C)Cc3ccco3)CC2)cc1 | x | x | 14% | x | -6% | x
CC(O)C(C(=O)OCc1ccc([N+](=O)[O-])cc1)N1C(=O)c2ccccc2C1=O (stereo not drawn) | 4% | x | 79µM* | 3% | 3% | -10%
OC[C@H]1O[C@@H](n2cnc3c2NC=NC[C@@H]3O)C[C@H]1O | x | x | x | x | 0% | x
Fc1ccc(CSc2ncnc3nc[nH]c23)cc1 | 1% | -8% | u | u | -6% | 1.6µM*
CC(=O)O[C@]1(C(=O)CO)[C@@H](C)C[C@H]2[C@@H]3CCC4=CC(=O)C=C[C@]4(C)[C@@]3(F)[C@@H](O)C[C@]21C | x | x | x | x | 4% | x
O=C(NCc1cccc(Cl)c1)c1ccncc1 | -1% | -1% | 0% | x | -9% | 142%
O=C(O)C1Nc2c(Cl)cc(Cl)cc2C2C=CCC12 (stereo not drawn) | -30% | -2% | u | 7% | -28% | 13µM*
COc1ccc(O)c(N)c1 | x | u | u | 3.5µM* | x | -43%
C[C@@H]1O[C@@H](O[C@H]2CC[C@@H](O[C@H]3[C@H](O)C[C@H](c4ccc5c(c4O)C(=O)C4=C(C5=O)[C@@]5(O)C(=O)C[C@](C)(O[C@H]6CC[C@H](O[C@H]7C=CC(=O)[C@H](C)O7)[C@H](C)O6)C[C@@]5(O)C=C4)O[C@@H]3C)O[C@H]2C)C=CC1=O | x | x | x | 7.1µM* | x | x
COc1cc(CC(C)N)c(OC)cc1C (stereo not drawn) | x | x | x | x | -9%[157 µM] | x
